34 compounds from PubChem BioAssay (EPA / NIEHS) can be followed below.

SMILES strings stand for the structures. Records with an inconclusive call do not appear. Activity calls are given as the source filed them. Rule for the calls: active = hit-call score of the fitted dose curve at least 0.9, where 1 is the maximum; inconclusive = response in the unintended direction; inactive = score below 0.9.

Chain of Glyceraldehyde-3-phosphate dehydrogenase (Homo sapiens) (P04406 whole entry, looked up): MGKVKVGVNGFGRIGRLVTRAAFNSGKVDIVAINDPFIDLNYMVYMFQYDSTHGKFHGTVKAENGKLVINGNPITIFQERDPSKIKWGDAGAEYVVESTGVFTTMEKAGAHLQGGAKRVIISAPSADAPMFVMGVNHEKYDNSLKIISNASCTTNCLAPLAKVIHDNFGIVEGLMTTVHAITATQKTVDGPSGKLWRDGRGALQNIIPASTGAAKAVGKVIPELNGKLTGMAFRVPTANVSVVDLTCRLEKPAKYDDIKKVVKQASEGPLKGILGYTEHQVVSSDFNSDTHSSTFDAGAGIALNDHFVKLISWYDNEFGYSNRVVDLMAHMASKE

Read-out in the assay: Glyceraldehyde-3-phosphate dehydrogenase (Homo sapiens) (UniProt P04406)
Briefly: CLD_GAPDH_6hr: CellzDirect (CLD) Gene Expression Assay for Baseline Control (Glyceraldehyde 3-phosphate dehydrogenase) at 6 hours (AID 2283681).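 Note: active means increased signal relative to DMSO vehicle.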 How it is done:
CLD_6hr is a cell-based, multiplexed-readout assay that uses hepatocyte, a human liver primary cell, with measurements taken at 6 hours after chemical dosing in a 96-well plate.CLD_GAPDH_6hr is one of 16 assay component(s) measured or calculated from the CLD_6hr assay. It is designed to make measurements of mRNA induction, a form of inducible reporter, as detected with chemiluminescence signals by Quantitative Nuclease Protection Assay (qNPA) technology.Data from the assay component CLD_GAPDH_6hr was analyzed at the endpoint, CLD_GAPDH_6hr, in the positive analysis fitting direction relative to DMSO as the negative control and baseline of activity. Using a type of inducible reporter, gain-of-signal activity can be used to understand changes in the reporter gene as they relate to the gene GAPDH. Furthermore, this assay endpoint can be referred to as a secondary readout, because this assay has produced multiple assay endpoints where this one serves a background control function. To generalize the intended target to other relatable targets, this assay endpoint is annotated to the background measurement intended target family, where subfamily is baseline control.
Human hepatocyte cultures were treated daily for two consecutive days with fresh dosing solutions containing appropriate concentrations of the 320 ToxCast chemicals (chemical identities were blinded to CellzDirect and other ToxCast collaborators), vehicle control (0.2% DMSO), and positive control inducers as summarized in Table 1. Due to the large number of treatment groups and chemicals examined, the ToxCast chemicals were divided into two groups (spanning two independent cultures of hepatocytes from separate donor preparations (Hu778: ToxCast plates 1 and 2; Hu776: ToxCast plates 3 and 4). Each preparation of human hepatocyte cultures was treated with respective vehicle control, medium only control, set of six positive controls/reference chemicals for the five hepatic receptor pathways, and a subset of eight of the ToxCast chemicals (indoxacarb, pyrithiobac-sodium, norflurazon, cyhalofop-butyl, methomyl, thiram, acetochlor, and propiconazole). These replicate data, coupled with internal replicates designed within the blinded ToxCast chemical library, provided additional data to evaluate interindividual differences between hepatocyte preparations and their potential impact on chemical profiles.Cell morphology and integrity were evaluated using phase-contrast microscopy as an indicator of hepatocyte cell health (Tyson & Green, 1987). Cultures for each treatment group (i.e., media, vehicle [0.2% DMSO], positive control inducers [multiple concentrations], and the ToxCast chemicals [multiple concentrations]) were observed and cell morphology was assessed relative to vehicle control cultures at each harvest time point (0, 6, 24, or 48 h). […] Images were evaluated at the conclusion of the study to assess changes in cell integrity and account for the effects of chemical exposure on uncharacteristic changes in concentration-dependent gene expression profiles. The results from these determinations of apparent cytotoxicity were annotated (yes/no) alongside the corresponding qNPA data for reference.At the conclusion of each treatment period, hepatocyte cultures (96-well) were washed with 1 volume of HBSS, lysed by addition of 25 ul ArrayPlate lysis buffer (HTG, Tucson, AZ), and 70 ul/well of Denaturation Oil, denatured by incubation at 95C for 10 min, and frozen at approximately -70C until analysis by nuclease protection assay (qNPA) (Roberts et al., 2007). For qNPA analysis, cell lysates were thawed at 50C for approximately 30 min, qNPA probes were added, and samples were incubated at 95C for 10 min to begin the detection process by denaturing the target RNA, dissociating the duplexes and secondary structure hybridization. At the conclusion of the hybridization period, S1 nuclease reagent was added to each sample to digest all nonprotected nucleotides at 50C for 60-90 min. […]
For `CCNc1nc(N)nc(Cl)n1`, the call was inactive. With `CCCCCCC(C)OC(=O)COc1nc(F)c(Cl)c(N)c1Cl` (centres undefined) the entry was “inactive”; with `CCOC(=O)C(C)Oc1ccc(Oc2nc3ccc(Cl)cc3o2)cc1` (centres undefined), “inactive”. With `COCCO` the entry was “inactive”. With `CC(C)(c1ccc(O)cc1)c1ccc(O)cc1` the entry was “inactive”. With `OB(O)O`, the compound was classed as inactive. For `COc1c(Cl)ccc(Cl)c1C(=O)O`, the compound was called inactive. `c1ccc2[nH]c(-c3cscn3)nc2c1`: the compound was classed as inactive. Then `CCCCOC(=O)C(C)Oc1ccc(Oc2ccc(C(F)(F)F)cn2)cc1` (centres undefined), with “inactive”; and `CCCOC(=O)c1ccc(C(=O)OCCC)nc1`, with “inactive”.

As to `COC(=O)CSc1cc(N=c2sc(=O)n3n2CCCC3)c(F)cc1Cl`, the call was inactive. With `S=C([S-])NCCNC(=S)[S-].[Mn+2]` the entry was “inactive”.

With `CCOC(=O)COc1cc(-n2ncc(C(F)(F)F)c(C)c2=O)c(F)cc1Cl`, the call was inactive.

Consider `CCC(C)OC(=O)N1CCCCC1CCO` (centres undefined), for which the result was inactive. With `COC(=O)c1ccc(I)cc1S(=O)(=O)NC(=O)Nc1nc(C)nc(OC)n1` the entry was “inactive”; with `CCSC(=O)N(CC(C)C)CC(C)C`, “inactive”. Then `CCOC(=O)[C@H](C)Oc1ccc(Oc2nc3ccc(Cl)cc3o2)cc1`, with “inactive”; and `COC(=O)c1ccccc1C(=O)O`, with “inactive”. Take `O=C(O)C1(C(=O)Nc2ccc(Cl)cc2Cl)CC1`: the result was inactive. With `C=CCOC(Cn1ccnc1)c1ccc(Cl)cc1Cl` (centres undefined) the entry was “inactive”.

In the case of `COC(=O)c1c(Cl)nn(C)c1S(=O)(=O)NC(=O)Nc1nc(OC)cc(OC)n1`, the outcome was inactive. Then `COc1nc(C)nc(NC(=O)NS(=O)(=O)c2ccccc2OCCCl)n1`, with “inactive”; and `COC(=O)c1ccccc1S(=O)(=O)NC(=O)Nc1nc(OC(F)F)cc(OC(F)F)n1`, with “inactive”.

Take `CCC(O)=C1C(=O)CC(C(=O)O)CC1=O` (centres undefined): the compound was called inactive.

On to `C#CCOC(=O)[C@@H](C)Oc1ccc(Oc2ncc(Cl)cc2F)cc1`, for which the compound was called inactive. With `CCCN(CCC)c1c([N+](=O)[O-])cc(C(F)(F)F)c(N)c1[N+](=O)[O-]`, the result was inactive. With `Cc1nn(C)c(Oc2ccccc2)c1C=NOCc1ccc(C(=O)OC(C)(C)C)cc1` the entry was “inactive”. With `CCCN(CCC)C(=O)SCC` the entry was “inactive”. With `CC(C)(C)[C@@H](O)[C@@H](Cc1ccc(Cl)cc1)n1cncn1` the entry was “inactive”; with `CCCCCOC(=O)COc1cc(N2C(=O)C3=C(CCCC3)C2=O)c(F)cc1Cl`, “inactive”; with `CCCCC(CC)COC(=O)c1ccccc1C(=O)O` (centres undefined), “inactive”. For `CCCOC(=O)NCCCN(C)C`, the compound was called inactive. With `CC1(C)C(C=C(Cl)Cl)C1C(=O)OCc1cccc(Oc2ccccc2)c1` (centres undefined) the entry was “inactive”; with `COC(=O)c1ccc(CNS(C)(=O)=O)cc1S(=O)(=O)NC(=O)Nc1nc(OC)cc(OC)n1`, “inactive”.
